Assay outcomes (PubChem)
TDP1 cell noCPT: qHTS for Inhibitors of human tyrosyl-DNA phosphodiesterase 1 (TDP1): qHTS in cells in absence of CPT; DT40 Tdp1-/- hTDP1 cells, no CPT, ATP luminescence, 48 h; Potency, µM (highest dose often 46.2 µM), most hits filed as inhibitors; 420,000 tested, 15% active; AID 686978, 2013; further: nearly all actives have a fitted effect of over 55% in size
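No-CPT arm: Tdp1-/-;hTDP1 DT40 cells (400/well) plus compounds, incubated ≥48 hr at 37 °C. Readout CellTiter-Glo luminescence.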
DT40 TDP1 CPT: growth inhibition of DT40 Tdp1-/-;hTDP1 cells with camptothecin (screen for TDP1 inhibitors); chicken DT40 Tdp1-/-;hTDP1 cells + 20 nM CPT, ATP luminescence, 48 h; 420,000 tested, 12% active; AID 686979; Potency, µM (series often up to 46.2 µM), most hits filed as inhibitors; further: nearly all actives have a fitted effect of over 55% in size
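Chicken DT40 Tdp1-/- cells complemented with human TDP1, 400 cells/well, exposed to compounds plus 20 nM camptothecin for at least 48 h at 37 C; viability read as ATP content by CellTiter-Glo luminescence.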
HT1080NT lethal: kills 2HG-producing HT-1080-NT fibrosarcoma cells; HT-1080-NT fibrosarcoma viability, CellTiter-Glo ATP luminescence, 48 h; Potency, µM (series often up to 46.1 µM), actives largely listed as cytotoxic; 360,000 tested, 1.6% active;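 further: NT is the 2HG producing partner of a matched IDH1 knockdown line; nearly all actives have a fitted effect of over 55% in size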
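HT-1080-NT; 750 cells/well; 5% FBS RPMI; 48 h compound, 37 degrees C; CellTiter-Glo luminescence; curve fitting and curve-class assignment.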
HT1080 IDH1KD tx: kills HT-1080 cells with IDH1 knockdown; 360,000 tested, 2% active; Potency, µM (series often up to 46.1 µM), usual class: cytotoxic; HT-1080 IDH1 knockdown viability, ATP luminescence, 48 h
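IDH1KD HT-1080 cells, 750/well, RPMI + 5% FBS; compound pinned after 2 h settling; 48 h, 37 °C; CellTiter-Glo luminescence; % activity normalised to DMSO and no-cell wells; curves fitted, classed by r2 and efficacy.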
IL1B secr inh: blocks inflammasome-driven IL-1 beta release. activity change, % at 57.5 µM. 360,000 tested, 4.7% active. AID 743279. THP-1 LPS/ATP IL-1B secretion, AlphaLISA, 16 h; hits give low values; in the data active means activity change below about -50%; inconclusive means mostly about -30% to -49%
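Secreted IL-1B measured by AlphaLISA bead assay after 16 h compound exposure of THP-1 cells; compounds (final up to 57.5 uM) added 1 h before LPS (250 ng/mL) and ATP (1.25 mM) stimulation; lower signal means less secretion.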
12-LOX inh: inhibitors of human 12S-lipoxygenase ALOX12. purified 12hLO, xylenol orange hydroperoxide absorbance. AID 1671190. P18054. 580,000 tested, 1.1% active. Potency, µM (doses to about 108 µM), most hits filed as inhibitors
Target sequence (P18054 whole entry, looked up): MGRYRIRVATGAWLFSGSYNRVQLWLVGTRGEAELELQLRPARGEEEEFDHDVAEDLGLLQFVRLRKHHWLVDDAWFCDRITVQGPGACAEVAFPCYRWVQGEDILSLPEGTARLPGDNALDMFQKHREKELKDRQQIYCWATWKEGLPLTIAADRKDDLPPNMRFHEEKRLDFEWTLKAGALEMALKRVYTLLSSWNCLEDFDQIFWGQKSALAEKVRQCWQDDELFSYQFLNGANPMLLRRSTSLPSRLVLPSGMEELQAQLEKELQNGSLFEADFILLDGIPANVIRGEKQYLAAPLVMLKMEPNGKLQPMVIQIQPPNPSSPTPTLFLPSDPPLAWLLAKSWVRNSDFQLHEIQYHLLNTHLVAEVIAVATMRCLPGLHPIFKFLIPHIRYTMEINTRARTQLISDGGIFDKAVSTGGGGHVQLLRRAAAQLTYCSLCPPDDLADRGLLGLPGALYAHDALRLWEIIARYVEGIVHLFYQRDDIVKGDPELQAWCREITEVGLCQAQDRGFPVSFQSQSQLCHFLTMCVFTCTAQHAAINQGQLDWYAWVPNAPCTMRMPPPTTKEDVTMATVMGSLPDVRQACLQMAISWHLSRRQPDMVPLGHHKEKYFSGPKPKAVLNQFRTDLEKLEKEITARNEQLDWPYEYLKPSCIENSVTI
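Hydroperoxide product was detected by ferrous iron/xylenol orange as the 573 to 405 nm absorbance ratio. Arachidonic acid at 40 uM (final) was turned over for 30 min at room temperature by 150 nM human 12hLO, pH 7.0 Hepes buffer, after 15 min compound preincubation.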
A number is an active result; i = inactive; ? = inconclusive; nt = no result shown; ! = repeats disagree; [ ] = dose if it differs, or a comment. Shown is part of a subset that was picked to be rich in hits. Unless noted, the call rests on the fitted dose curve; in most records, active means well fitted curve in the direction sought with a large enough effect; inconclusive means small, poorly fitted or top-dose-only effect, or another doubt; inactive means no such curve, though single readings can be large; an effect the other way counts as inactive or inconclusive.

SMILES	TDP1 cell noCPT	DT40 TDP1 CPT	HT1080NT lethal	HT1080 IDH1KD tx	IL1B secr inh	12-LOX inh
COc1cc(C)ccc1OCc1cc(C(=O)NC(c2ccccn2)C(F)(F)F)no1 (stereo not drawn)	?	0.65µM	i	i	i	i
CC(C)NC(=O)c1ccc2c(=O)n(CC3CCCO3)c(=S)[nH]c2c1 (stereo not drawn)	i	i	i	i	i	i
O=C(Nc1ccc(OCC(F)(F)C(F)F)c(C(F)(F)F)c1)c1ccccc1O	18µM	?	16µM	13µM	?	i
NCC(O)COc1ccccc1 (stereo not drawn)	nt	nt	nt	nt	nt	i
CCOC(=O)C1(CC2CC2)CCN(Cc2ccc(C(=O)OC)cc2)CC1	23µM	?	i	i	i	i
COc1cccc(NC(=O)Nc2nc(-c3ccc(OC)c(OC)c3)cs2)c1	7.31µM	18.4µM	11.6µM	7.31µM	-104.4	i
Cc1cccc(Cn2c(NCC(C)O)nc3c2c(=O)n(C)c(=O)n3C)c1 (stereo not drawn)	10.3µM	11.6µM	i	i	i	i
O=C(O)c1ccc(NC(=O)c2ccc(Cl)c(S(=O)(=O)N3CCCCCC3)c2)cc1	i	i	nt	nt	nt	i
CC(C)c1ccc(OCC(=O)NNC(=S)NC(=O)c2ccco2)c(Br)c1	?	?	i	i	i	?
O=C(NC1CCC(C(F)(F)F)CC1)c1ccc(Cl)nc1 (stereo not drawn)	nt	nt	nt	nt	nt	i
CCOC(=O)CSC1=C(C#N)C(c2ccc(C)cc2)C2=C(CCCC2=O)N1 (stereo not drawn)	i	i	i	i	i	i
Cc1ccc(CC(=O)Nc2c(C(=O)N3CCN(c4ccccc4)CC3)oc3ccccc23)cc1	?	23µM	nt	nt	nt	i
CCOC(=O)CSc1nnc(-c2cc(OC)c(OC)c(OC)c2)o1	i	?	i	i	i	i
COc1ccc(Cl)cc1NC(=O)Nc1ccc(Br)cn1	?	?	?	18µM	i	i
C[C@@H](NC(=O)c1ncn2c1c(=O)[nH]c1ccc(Br)cc12)c1ccccc1	21µM	?	i	i	i	i
CC[N+](CC)(CC#Cc1ccccc1)CC(=O)c1ccc(Cl)cc1	5.8µM	5.8µM	i	i	i	i
CCOC(=O)c1c(C)[nH]c(C(=O)COC(=O)c2cnccn2)c1C	i	i	i	i	i	i
CCCCCC1(C)NC(=S)N(c2ccccc2)N1 (stereo not drawn)	i	i	?	?	i	0.794µM
CC(C)(C)NC(=O)NC(=O)C[n+]1ccc(Cc2ccc([N+](=O)[O-])cc2)cc1	2.06µM	4.11µM	i	i	?	i
Cc1ccc(C)c(C(=O)CSc2nc3ccccc3c(=O)[nH]2)c1	?	i	i	i	i	i
Cc1ccc(NC(=O)c2ccc(C(F)(F)F)cc2)c(F)c1	nt	nt	nt	nt	nt	i
O=C(Nc1ccc(NC(=O)c2ccco2)c(Cl)c1)c1ccccc1	23µM	?	i	i	?	i
CCOc1cc(C(=S)N2CCOCC2)cc(Br)c1OS(=O)(=O)c1ccccc1	23µM	?	i	i	i	i
C/C(=N\NC(=O)c1cccc(F)c1)c1ccc(Br)s1	7.1µM	5.6µM	11µM	5.6µM	i	i
COc1ccc(-c2nc(-c3nonc3N)no2)cc1	nt	nt	nt	nt	nt	i
SMILES	TDP1 cell noCPT	DT40 TDP1 CPT	HT1080NT lethal	HT1080 IDH1KD tx	IL1B secr inh	12-LOX inh
Cc1cccc2c1nc1n2[C@@H](CNCc2ccccc2)COC1	nt	nt	nt	nt	nt	i
COc1ccc(C(=O)N2CCC3(CC2)CC(C(C)C)=NO3)cc1	nt	nt	nt	nt	nt	i
O=C(Nc1ccc(Cl)cc1)N1CCC(CN2CCCCCC2)CC1	23µM	?	nt	nt	nt	i
CC(C)NC(=O)CN1CCN(C(=O)c2ccc3ccccc3n2)CC1	nt	nt	nt	nt	nt	i
COc1ccc(CN2CC[C@H](c3nc4ccc(OC)cc4[nH]3)C2)cc1	nt	nt	nt	nt	nt	i
Cc1ccc2cc(C(=O)N3CCCC(C(=O)N4CCOCC4)C3)[nH]c2c1 (stereo not drawn)	nt	nt	nt	nt	nt	i
CCCN1CCN(C(=O)c2cc(COc3ccc4ncccc4c3)on2)CC1	9.2µM	23µM	i	i	i	i
COc1ccccc1Cn1c(=S)[nH]c2cc(C(=O)NCC3CCCO3)ccc2c1=O (stereo not drawn)	?	?	i	i	i	i
O=C(c1ccccc1)c1ccc2nc(-c3ccco3)c(-c3ccco3)nc2c1	20.6µM	20.6µM	?	18.4µM	i	?
Oc1ccccc1/C=N/Nc1nn[nH]n1	i	i	i	i	i	i
Cc1ccc(N2CCN(C(=O)C(=O)c3cccc([N+](=O)[O-])c3)CC2)cc1	?	?	i	i	i	i
COc1ccccc1NC(=O)N1CCc2c([nH]c3ccccc23)C1C(F)(F)F (stereo not drawn)	i	i	i	i	-60	i
COc1ccc(NCc2cc3cc4c(cc3n(CC(=O)Nc3ccc(F)cc3F)c2=O)OCO4)cc1	14.6µM	6.51µM	nt	nt	nt	i
COc1ccc(C(=O)/C=C(\N)C(F)(F)F)c(O)c1	i	i	i[9.24 µM]	i	i	39.8µM
CC(=O)c1ccc(OCC(C)Oc2ccc(C#N)cc2)cc1 (stereo not drawn)	23µM	?	i	i	i	i
Cc1cccc(Oc2sc(C(=O)c3ccccc3)c(N)c2C#N)c1	?	?	?	?	-86	?
CCCCOC(=O)c1ccc(NC(=O)C(=O)NCc2ccncc2)cc1	23µM	23µM	i	i	i	i
Cc1ccc(C(=O)Cn2c(C(=O)/C=C/c3ccccc3)nc3ccccc32)cc1	16µM	16µM	?	?	?	i
CCN(CC)c1ccc(/C=N/Nc2ccccc2)c(O)c1	?	?	?	i	i	nt
COC(=O)c1ccccc1NC(=O)NCc1ccc2c(c1)CCN2C(=O)c1ccccc1	16µM	23µM	nt	nt	nt	i
CCN(CC)S(=O)(=O)c1ccc(C)c(NC(=S)N2CCN(c3ccccn3)CC2)c1	15µM	18µM	i	i	-73	i
c1ccc(-c2nnc3n2CCN(Cc2ccsc2)C3)cc1	nt	nt	nt	nt	nt	i[12.5 µM]
Cc1ccc(C2Cn3nnc(C(=O)N4CCC(C(=O)NCc5ccncc5)CC4)c3CO2)cc1 (stereo not drawn)	nt	nt	nt	nt	nt	i
COc1ccc(/C(N)=N/OC(=O)c2ccc3c(c2)OCO3)cc1OC	?	21µM	?	i	-62	i
CCc1ccc(NC(=O)c2cc3ncccn3n2)cc1	nt	nt	nt	nt	nt	i
CC(=O)NNC(=S)Nc1cccc(C(F)(F)F)c1	nt	nt	nt	nt	nt	i
COC(=O)Cn1c(=NC(=O)c2cccc(OC)c2)sc2cc(OC)ccc21	23µM	i	i	i	i	i
CC1Cc2ccccc2C[N+]1(C)CC(=O)c1ccc(I)cc1 (stereo not drawn)	14µM	10µM	nt	nt	nt	nt
